From PubChem BioAssay
Compounds with a hit are over-represented: about 11% of the library has one in this group of screens.
HCV inh – qHTS Assay for Inhibitors of Hepatitis C Virus (HCV) | Huh7.5.1 HCVcc-Cre infection, luciferase reporter, 44 h | Potency, µM (series often up to 41.8 µM), without a hit: at the highest dose activity change, negative = inhibition, most hits filed as inhibitors | 340,000 compounds, 3.4% hits | AID 651820, 2012
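1,000 cells/well; 4 h culture; + compound; + HCVcc-Cre (~0.5 moi); 44 h; luciferase substrate, RT 15 min; read 15 sec.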
Pf growth 96h – Primary qHTS for delayed death inhibitors of the malarial parasite plastid, 96 hour incubation; P. falciparum luciferase reporter growth, 96 h; Potency, µM (doses to about 28.7 µM), without a hit: at the highest dose activity change, negative = inhibition, hits mostly inhibitors; 320,000 compounds, 6.9% hits; AID 504834, 2011
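Luminescence readout: decreased luciferase signal marks inhibited growth of reporter-expressing P. falciparum in infected red cells (2% hematocrit, 0.05% parasitemia final), exposed to compound two generations (96 h, 37 C, 5% CO2).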
AMA1-RON2 inh – qHTS for Inhibitors of AMA1-RON; Towards Development of Antimalarial Drug Lead: Primary Screen | 360,000 compounds, 0.2% hits | Potency, µM (series often up to 58.2 µM), without a hit: at the highest dose activity change, negative = inhibition, hits mostly inhibitors | AlphaScreen AMA1-biotinylated RON2 peptide binding;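 further: 0% = vehicle wells and -100% = peptide control; nearly all actives have a fitted effect of over 45% in size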
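AMA1 (3D7) with his tag at 25 nM final met compounds first, then biotinylated RON2 peptide at 25 nM; detection used donor plus acceptor beads, 10 µg/mL apiece, read by AlphaScreen after 30 min at room temperature.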
Pf growth 48h – Primary qHTS for delayed death inhibitors of the malarial parasite plastid, 48 hour incubation | Potency, µM (series often up to 28.7 µM), for inactives: top-dose activity change, negative = inhibition, actives largely listed as inhibitors | P. falciparum luciferase growth in erythrocytes, 48 h | 310,000 compounds, 5.9% hits
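A one-generation exposure of luciferase-tagged malaria parasites in RPMI 1640/Albumax erythrocyte culture, 37 C and 5% CO2. Inhibition is inferred from decreased luminescence after adding detection reagent.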
Starred values were filed as active, the others as inactive; u = inconclusive; x = no result shown. The call rests on the fitted dose curve; in most records, active means well fitted curve in the direction sought with a large enough effect; inconclusive means small, poorly fitted or top-dose-only effect, or another doubt; inactive means no such curve, though single readings can be large; an effect the other way counts as inactive or inconclusive. Unless noted, on the % scale 0 is the no-effect control and ±100 the full control effect; potency means the concentration at half of the fitted maximal effect.

SMILES	HCV inh	Pf growth 96h	AMA1-RON2 inh	Pf growth 48h
Cc1scc(C(=O)N/N=C/c2ccc(Cl)s2)c1C	4%	30%	-11%	106%
Cc1noc(C)c1COC(=O)c1ccccc1Sc1ccccc1C#N	u	12µM*	-1%	x
Oc1ccc2ccccc2c1/C=N/Nc1ccccc1	-15%	u	-3%	-10%
CCOc1cccc(C(=O)Nc2ccccc2N2CCN(C(=O)C(C)C)CC2)c1	-29%	13µM*	-4%	9.3µM*
COc1ccccc1N1Cc2ccccc2C1	-20%	u	-13%	13µM*
Cc1ccccc1NC1=C/C(=N\S(=O)(=O)c2ccc(C(=O)O)cc2)c2ccccc2C1=O	u	u	-27%	2.6µM*
CCCc1cc2c(=O)c(-c3cscn3)c(C(=O)OCC)oc2cc1O	15%	-2%	-4%	31%
Nc1nc2ccc(NC(=O)c3ccco3)cc2s1	2%	59%	10%	104%
CCc1ccc(C2CC(c3ccccc3C)n3nc(N)nc3N2)cc1 (stereo not drawn)	5%	15µM*	-8%	13%
N/C(=N\OC(=O)c1ccc(F)cc1)c1ccc(Br)cc1	0%	u	2%	-62%
c1nc(SSc2ncnc3nc[nH]c23)c2[nH]cnc2n1	-3%	x	32%	x
CN(C)c1ccc(/C=C/c2cccc[n+]2[O-])cc1	11%	249%	-7%	148%
CCOc1ccc(Cn2nnc(C(=O)NCCc3ccc(Cl)cc3)c2N)cc1	-5%	5.2µM*	2%	x
COc1cc(C(=O)Nc2ccc3c(c2)OCCO3)ccc1OC(C)C	13µM*	u	3%	99%
COc1ccc(CCNC(=O)Nc2nc(C(N)Cc3ccccc3)cs2)cc1OC (stereo not drawn)	x	x	14%	x
CCOC(=O)c1cnc2c(-c3ccccc3)c(-c3ccccc3)nn2c1C	-8%	25%	1%	u
O=C(Cn1nnc2ccccc2c1=O)Nc1ccc2c(c1)CCC2	-27%	u	-4%	24%
CC(=O)Nc1ccc(SC[C@H](Cc2ccccc2)N2CC[C@@H](C(C)(C)C)CCC2=O)cc1	u	u	-15%	1.9µM*
C[C@@H](NC(=O)c1[nH]cnc1C(=O)Nc1ccon1)c1ccccc1	-4%	u	144%	u
COc1ccc(NC(=O)CNc2ccccc2C(C)=O)cc1S(=O)(=O)N1CCOCC1	-22%	x	0%	x
CCCCOc1ccc(C(=O)NCCc2ccccc2)cc1	-23%	2.6µM*	2%	27%
COC(=O)c1ccc(/C=N/OCC(=O)NCc2ccc(F)cc2)cc1	u	-3%	6%	-2%
O=C(Nc1nc(-c2cccs2)cs1)c1cccc(S(=O)(=O)N2CCCCCC2)c1	11µM*	x	42%	-21%
CCn1c2ccccc2c2cc(NC(=O)C3CCN(S(=O)(=O)c4cccs4)CC3)ccc21	4µM*	12%	0%	x
Cn1c(-c2ccccc2)cc2c3no[n+]([O-])c3ccc21	2.5µM*	53%	-13%	42%
SMILES	HCV inh	Pf growth 96h	AMA1-RON2 inh	Pf growth 48h
Cc1ccc(O)c(-c2cc(-c3ccccc3[N+](=O)[O-])[nH]n2)c1	-23%	189%	46%	u
O=C(COc1ccc(C(=O)NCCc2ccccc2)cc1)Nc1ccccc1	2%	4.1µM*	-3%	7%
Cn1c(=O)oc2cc(NC(=O)CCl)ccc21	u	6.6µM*	-8%	5.2µM*
N#Cc1ccccc1Sc1ccccc1C(=O)OCC(N)=O	9%	23%	2%	5%
Cc1nc2c(=O)n(C)c(=O)n(C)c2nc1Cl	14µM*	4%	9%	10%
CCOc1cc2c(cc1OCC)-n1cccc1C(c1cccc(F)c1F)NC2 (stereo not drawn)	-22%	u	u	u
COc1ccc(CNc2nc3ccccc3n2C(C)C)c(O)c1	u	u	-11%	12µM*
Cc1cccc(N2CCN(C(=O)CN3C(=O)NC4(CCCCCC4)C3=O)CC2)c1C	u	u	-7%	-4%
CCC(C)n1c(SCC(=O)Nc2cc(C(C)(C)C)nn2-c2ccccc2)nc2ccccc2c1=O (stereo not drawn)	u	5.9µM*	-15%	10µM*
Cc1ccc(O)c(-c2cc(C(F)(F)C(F)F)[nH]n2)c1	u	9.3µM*	19%	9.3µM*
COc1ccc(CCC(=O)NC2CCCN(Cc3ccc(Cl)cc3)C2)cc1OC (stereo not drawn)	-15%	42%	0%	u
CCc1nc(SCC(=O)c2ccccc2)c2ccccc2n1	u	u	0%	u
CC(=O)NCCNc1nc2cc(-c3cscc3C)sc2c(=O)n1C	x	x	-12%	x
CN1CCN(c2ccccc2NC(=O)c2ccc([N+](=O)[O-])cc2Cl)CC1	-10%	-12%	-5%	u
N#CC(c1ccccc1)c1ccc2c(C(F)(F)F)cc(C(F)(F)F)nc2n1 (stereo not drawn)	-19%	12µM*	u	x
CCN(CC)S(=O)(=O)c1ccc(Nc2nc3ccccc3n3nnnc23)cc1	-25%	-2%	6%	4.7µM*
CCOC(=O)C1CCCN(C(=O)c2ccc(NS(=O)(=O)c3ccc4[nH]c(=O)[nH]c4c3)cc2)C1 (stereo not drawn)	11%	5.9µM*	-14%	u
O=C(CSc1ncnc2ccccc12)c1ccc2c(c1)OCCO2	u	52%	34%	129%
COc1ccc2[nH]c3c(c2c1)CCN1C(=O)C(CC(=O)NC/C=C(\C)CCC=C(C)C)C[C@H](C(=O)N(C(C)C)C(C)C)[C@@]31C (stereo partly drawn)	6.3µM*	x	u	x
COc1ccc(Br)cc1C(=O)Nc1cc(C)cc(C)c1	5.6µM*	u	0%	-13%
c1ccc(-c2nnc(-c3ccccn3)c(-c3ccccn3)n2)nc1	5%	u	-29%	u
Cn1c(N)c(NC(=S)NC2CCCCC2)c(=O)n(C)c1=O	7%	x	3%	x
Cc1cccc(C)c1NC(=O)COc1ccc2c(C)c(Cc3ccccc3)c(=O)oc2c1	u	u	-8%	u
Cc1ccc(C(=O)Nc2ccccc2C(=O)NC(C(=O)O)C(C)C)cc1 (stereo not drawn)	-3%	u	-7%	12µM*
Cc1cccc(N(Cc2ccccc2F)S(C)(=O)=O)c1	1%	9.3µM*	-6%	-18%
SMILES	HCV inh	Pf growth 96h	AMA1-RON2 inh	Pf growth 48h
COc1ccccc1-c1cc2nc(C)c(CCC(=O)NC(C)CCc3ccco3)c(C)n2n1 (stereo not drawn)	u	-22%	-10%	x
N#C/C(=C\C=C\c1ccccc1)C(=O)NCc1ccco1	7%	15µM*	5%	u
COc1ccc(-c2oc3ccccc3c2C#Cc2cncn2C)cc1	2.8µM*	0.66µM*	8%	0.59µM*
Cc1nn(Cc2ccccc2)c2c1C(c1ccc(Cl)cc1)C(C#N)=C(N)O2 (stereo not drawn)	2%	1.2µM*	1%	u
O=C(NC1CCCc2ccccc21)c1n[nH]c(=O)c2ccccc12 (stereo not drawn)	22µM*	u	5%	u
Cn1cc(/C=C/C(=O)N2CCCC(C(=O)c3cccc(C(F)(F)F)c3)C2)cn1 (stereo not drawn)	-8%	4.1µM*	2%	5%
c1cc(-c2ccc(N3CCOCC3)cc2)n2cnnc2c1	x	x	57%	x
CC(O)CNc1nc2c(c(=O)n(C)c(=O)n2C)n1Cc1cccc(Br)c1 (stereo not drawn)	11µM*	-12%	-4%	-17%
